ChEMBL document CHEMBL1961873, “Compounds: GSK PKIS; Assays: Nanosyn kinase panel” (2012)

These compounds were tested against Insulin receptor-related protein (Homo sapiens) (UniProt P14616). Settings: at 1 µM.
Sequence of Insulin receptor-related protein (Homo sapiens) (P14616 27-742 limits assumed): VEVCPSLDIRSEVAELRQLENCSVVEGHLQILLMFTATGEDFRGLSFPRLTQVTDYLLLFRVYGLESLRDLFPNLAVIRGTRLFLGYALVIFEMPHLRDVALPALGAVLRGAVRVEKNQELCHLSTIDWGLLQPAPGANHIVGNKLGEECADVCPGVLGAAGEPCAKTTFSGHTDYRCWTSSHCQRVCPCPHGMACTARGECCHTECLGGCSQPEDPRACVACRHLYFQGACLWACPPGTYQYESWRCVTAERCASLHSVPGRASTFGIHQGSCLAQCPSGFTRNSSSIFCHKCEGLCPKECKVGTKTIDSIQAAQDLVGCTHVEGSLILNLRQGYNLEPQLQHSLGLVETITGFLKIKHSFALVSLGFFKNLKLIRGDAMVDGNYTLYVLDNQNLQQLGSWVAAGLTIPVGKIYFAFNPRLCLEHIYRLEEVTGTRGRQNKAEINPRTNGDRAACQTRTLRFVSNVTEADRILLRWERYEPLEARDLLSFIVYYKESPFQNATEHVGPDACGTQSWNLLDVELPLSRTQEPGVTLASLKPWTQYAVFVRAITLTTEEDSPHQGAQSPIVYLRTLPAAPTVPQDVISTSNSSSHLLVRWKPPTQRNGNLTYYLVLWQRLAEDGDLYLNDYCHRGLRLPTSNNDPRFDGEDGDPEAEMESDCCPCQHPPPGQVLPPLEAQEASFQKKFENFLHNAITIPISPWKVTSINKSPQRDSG
Sequence of Insulin receptor-related protein (Homo sapiens) (P14616 747-1297 limits assumed): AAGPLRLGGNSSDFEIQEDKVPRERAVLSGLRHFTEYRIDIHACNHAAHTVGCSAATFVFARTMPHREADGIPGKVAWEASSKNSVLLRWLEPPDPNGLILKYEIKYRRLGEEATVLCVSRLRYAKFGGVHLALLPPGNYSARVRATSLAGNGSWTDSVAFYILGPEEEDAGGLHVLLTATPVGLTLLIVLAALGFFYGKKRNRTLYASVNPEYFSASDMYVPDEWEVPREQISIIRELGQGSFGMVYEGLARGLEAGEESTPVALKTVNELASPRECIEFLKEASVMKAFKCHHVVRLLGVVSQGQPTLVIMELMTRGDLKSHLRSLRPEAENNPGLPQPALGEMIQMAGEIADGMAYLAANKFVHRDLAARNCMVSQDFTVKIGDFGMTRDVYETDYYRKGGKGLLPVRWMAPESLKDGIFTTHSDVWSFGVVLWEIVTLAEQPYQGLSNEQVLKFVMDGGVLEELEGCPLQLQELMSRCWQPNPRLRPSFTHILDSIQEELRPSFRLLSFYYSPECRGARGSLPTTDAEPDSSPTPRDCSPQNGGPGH

**Q.** Which inhibition does the source give for Oc1cccc(-c2nc(-c3ccccc3)[nH]c2-c2ccncc2)c1 here?
**A.** 0.88%

**Q.** Which inhibition does the source give for Cc1ccc2c(-c3ccnc(Nc4ccc5c(c4)OCCO5)n3)c(-c3ccc(C(F)(F)F)cc3)nn2n1 here?
**A.** 0.34%

**Q.** Which inhibition does the source give for O=S(=O)(CCOCc1ccc(-c2ccc3ncnc(Nc4ccc(OCc5cccc(F)c5)c(Cl)c4)c3c2)o1)c1ccccc1 here?
**A.** 0.31%

**Q.** With COc1cc2ncnc(Nc3ccc4c(cnn4Cc4ccccc4)c3)c2cc1OC as the compound, how does the inhibition read?
**A.** 2.09%

**Q.** For COC(=O)Nc1nc2cc(Oc3ccc(NC(=O)Nc4cccc(Br)c4)cc3)ccc2[nH]1, which inhibition is on record?
**A.** -1.05%

The compounds below were run against T1, Tyrosine-protein kinase ITK/TSK (Homo sapiens) (UniProt Q08881). Settings: at 0.1 µM.
T1 sequence (whole entry): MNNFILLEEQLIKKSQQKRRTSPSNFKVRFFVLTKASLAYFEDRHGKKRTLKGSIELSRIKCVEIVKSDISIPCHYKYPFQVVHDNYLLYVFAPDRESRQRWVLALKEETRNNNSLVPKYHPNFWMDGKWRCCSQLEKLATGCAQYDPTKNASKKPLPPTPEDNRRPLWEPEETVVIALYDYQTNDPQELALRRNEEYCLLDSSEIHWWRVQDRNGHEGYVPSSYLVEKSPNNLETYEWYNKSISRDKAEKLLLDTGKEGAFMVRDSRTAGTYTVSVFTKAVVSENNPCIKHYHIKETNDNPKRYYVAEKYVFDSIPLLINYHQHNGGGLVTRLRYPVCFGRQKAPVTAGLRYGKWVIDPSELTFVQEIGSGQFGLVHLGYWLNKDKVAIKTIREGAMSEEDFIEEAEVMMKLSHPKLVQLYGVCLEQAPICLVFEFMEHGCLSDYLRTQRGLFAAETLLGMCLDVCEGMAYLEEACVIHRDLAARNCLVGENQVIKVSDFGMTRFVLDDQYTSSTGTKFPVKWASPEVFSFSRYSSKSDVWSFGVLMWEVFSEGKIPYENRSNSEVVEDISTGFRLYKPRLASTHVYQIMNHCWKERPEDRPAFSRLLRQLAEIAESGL

**Q.** With N#Cc1cccc(Nc2nccc(-c3cnn4ncccc34)n2)c1 as the compound, how does the inhibition read?
**A.** 2.91%

**Q.** With Cc1cc(O)cc(C)c1/C=C/c1cncc(C(=O)N(C)C)c1 as the compound, how does the inhibition read?
**A.** 1.43%

**Q.** Which inhibition does the source give for CN(C)CCCn1c(-c2nonc2N)nc2cnccc21 here?
**A.** 1.43%

**Q.** For COc1cccc(-n2ncc3c(N/N=C/c4ccc(S(C)(=O)=O)cc4)ncnc32)c1, which inhibition is on record?
**A.** -2.33%

**Q.** How did the inhibition turn out when COc1cc(Nc2nccc(-c3cnn4ncccc34)n2)cc(OC)c1 was run?
**A.** 0.74%

**Q.** Which inhibition does the source give for NC(=O)c1cccc(Nc2nccc(Nc3cccc(F)c3)n2)c1 here?
**A.** -0.24%

**Q.** With NS(=O)(=O)c1ccc(Nc2cc(-c3cccc(O)c3)n[nH]2)cc1 as the compound, how does the inhibition read?
**A.** 2.78%

**Q.** With CC(C)c1ccc(Nc2nccc(-c3cnn4ncccc34)n2)cc1 as the compound, how does the inhibition read?
**A.** 0.75%

**Q.** O=C1Nc2ccccc2/C1=C/Nc1ccc2[nH]c(=O)[nH]c2c1 was tested. Which inhibition did it give?
**A.** 1.78%

**Q.** With CN1CCN(C(=O)c2ccc(NC(=O)Nc3ccc(N(C)c4ccnc(Nc5ccc(CS(C)(=O)=O)cc5)n4)cc3)cc2)CC1 as the compound, how does the inhibition read?
**A.** 6.56%

**Q.** CCn1c(-c2nonc2N)nc2c(C#CC(C)(C)O)nc(OCCNC)cc21 was tested. Which inhibition did it give?
**A.** 0.63%

**Q.** How did the inhibition turn out when COc1cccc(-n2ncc3c(N/N=C/c4ccc(C)cc4)ncnc32)c1 was run?
**A.** 2.28%

**Q.** For NS(=O)(=O)c1cccc(Nc2cc(-c3ccc(F)cc3)n[nH]2)c1, which inhibition is on record?
**A.** 1.67%

**Q.** With Cc1cc(Cl)cc2c1NC(=O)C2=NNc1ccc(S(N)(=O)=O)cc1 as the compound, how does the inhibition read?
**A.** 1.14%

**Q.** How did the inhibition turn out when CN(C)C(=O)O[C@@H]1CN[C@@H](C#Cc2cc3ncnc(Nc4ccc(OCc5cccc(F)c5)c(Cl)c4)c3s2)C1 was run?
**A.** 0.62%

**Q.** With CN(C)c1cc2c(Nc3ccc4c(cnn4Cc4ccccc4)c3)ncnc2cn1 as the compound, how does the inhibition read?
**A.** 1.37%

**Q.** Which inhibition does the source give for CN(C)C(=O)O[C@H]1CN[C@H](C#Cc2cc3ncnc(Nc4ccc(OCc5cccc(F)c5)c(Cl)c4)c3s2)C1 here?
**A.** 1.49%

**Q.** Which inhibition does the source give for COc1ccc(-c2nn3ncccc3c2-c2ccnc(Nc3cccc(C(F)(F)F)c3)n2)cc1 here?
**A.** 0.45%

**Q.** Which inhibition does the source give for COc1cc(/C=N/Nc2ncnc3c2cnn3C(C)C)ccc1O here?
**A.** 1.18%

**Q.** How did the inhibition turn out when Cc1ccc2c(-c3ccnc(Nc4cccc(C(F)(F)F)c4)n3)c(-c3ccccc3)nn2n1 was run?
**A.** 1.33%

**Q.** With Cc1cc(-c2ccccn2)cc(C)c1/C=C/c1cncc(-c2nn[nH]n2)c1 as the compound, how does the inhibition read?
**A.** 0.82%

**Q.** For c1ccc(Cc2nc3ccc(Nc4ncnc5ccccc45)cc3[nH]2)cc1, which inhibition is on record?
**A.** 0.82%

**Q.** Which inhibition does the source give for NS(=O)(=O)c1ccc(NC=C2C(=O)Nc3ccc4ncsc4c32)cc1 here?
**A.** 2.7%

**Q.** Which inhibition does the source give for Cc1ccc2c(c1)/C(=N/Nc1ccc(S(N)(=O)=O)cc1)C(=O)N2 here?
**A.** 0.66%

**Q.** For Nc1nccc(C#Cc2cncnc2Nc2ccc(OCc3cccc(F)c3)c(Cl)c2)n1, which inhibition is on record?
**A.** 1.89%

**Q.** With CCCN1CCCC(c2ccc(Nc3nc(Nc4cc(F)ccc4C(N)=O)c4cc[nH]c4n3)c(OC)c2)C1 (stereo not drawn) as the compound, how does the inhibition read?
**A.** 2.35%

**Q.** Which inhibition does the source give for O=C1Nc2ccc(-c3cccnc3)cc2C1=Cc1cc(Br)c(O)c(Br)c1 here?
**A.** 1.58%

**Q.** With ON=C1CCc2cc(-c3nc(C4CCNCC4)[nH]c3-c3ccncc3)ccc21 as the compound, how does the inhibition read?
**A.** 0.74%

**Q.** Which inhibition does the source give for Oc1cccc(-c2nc(-c3ccccc3)[nH]c2-c2ccncc2)c1 here?
**A.** 1.78%

**Q.** For Cc1ccc2c(-c3ccnc(Nc4ccc5c(c4)OCCO5)n3)c(-c3ccc(C(F)(F)F)cc3)nn2n1, which inhibition is on record?
**A.** -1.23%

**Q.** How did the inhibition turn out when O=S(=O)(CCOCc1ccc(-c2ccc3ncnc(Nc4ccc(OCc5cccc(F)c5)c(Cl)c4)c3c2)o1)c1ccccc1 was run?
**A.** -0.7%

**Q.** Which inhibition does the source give for COc1cc2ncnc(Nc3ccc4c(cnn4Cc4ccccc4)c3)c2cc1OC here?
**A.** 0.88%

**Q.** With COC(=O)Nc1nc2cc(Oc3ccc(NC(=O)Nc4cccc(Br)c4)cc3)ccc2[nH]1 as the compound, how does the inhibition read?
**A.** 1.01%
